Screening results: PubChem, several laboratories
NR2F2 inh: NR2F2 transcriptional activity inhibitors, primary screen, cell-based, luciferase reporter, HEK293T, luminescence | inhibition, % at 8.6 µM | COUP transcription factor 2 (Homo sapiens), P24468 | HEK293T NGFI-A luciferase reporter | 370,000 compounds, 0.7% hits | AID 686940, 2013;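 active = inhibition above a per-plate cutoff, mean inhibition of test wells between control levels plus 3 SD, cut at about 38% in these data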;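 also: cells cotransfected with COUP-TFII expression vector driving the NGFI-A reporter; 0% = median of COUP-TF2 test wells and 100% = reporter-only cells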
NCOA1 inh: SRC1 coactivator transcriptional activity inhibitors, primary screen, cell-based, luminescence; inhibition, % at 3.6 µM; HEK293 GAL4-SRC1 luciferase reporter; Nuclear receptor coactivator 1 (Homo sapiens), Q15788; 360,000 compounds, 0.12% hits;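 active = inhibition above the campaign mean plus 3 SD, with each screening campaign given its own cutoff, cut at about 60% in these data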;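 also: 0% = DMSO treated cells and 100% = gossypol at 36 µM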
Gli-Sufu antag: Gli-Sufu pathway antagonists, primary screen, luciferase luminescence, Sufu-KO-LIGHT cells, uHTS. AID 588413, 2011. Sufu-KO-LIGHT fibroblasts, Gli luciferase reporter luminescence. 340,000 compounds, 0.74% hits. inhibition, % at 5 µM;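 active = inhibition above about 55%, limit read from the data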;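 also: 0% = DMSO-treated cells and 100% = wells with medium but no cells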
NR5A2 inv ag: LRH-1 (NR5A2) inverse agonists, primary screen, cell-based, luminescence, HEK293T, StAR-luciferase reporter; Nuclear receptor subfamily 5 group A member 2 (Homo sapiens), O00482; LRH-1 transfected, 24 h; inhibition, % at 3.6 µM; 360,000 compounds, 0.13% hits; AID 602396, 2012;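 active = inhibition above the mean inhibition of all tested compounds plus 3 SD, cut at about 73% in these data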;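 also: 0% = DMSO wells and 100% = reporter-only cells lacking LRH-1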
SRC3 inh: SRC3 coactivator transcriptional activity inhibitors, primary screen, cell-based, luminescence; 360,000 compounds, 0.17% hits; AID 588352, 2011; HEK293 GAL4-SRC3 luciferase reporter; Nuclear receptor coactivator 3 (Homo sapiens), Q9Y6Q9; inhibition, % at 3.6 µM;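 active = inhibition above a per-campaign cutoff, the mean of all compounds plus 3 SD, cut at about 60% in these data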;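 also: 0% = DMSO-treated cells and 100% = gossypol-treated cells at 36 µM; higher means less SRC3-driven luciferase light from the GAL4 reporter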
NCOA2 inhibitor: inhibition of GAL4-SRC2 driven luciferase reporter, primary screen, SRC2 inhibitor project, cell-based, luminescence. inhibition, % at 9 µM. HEK293 GAL4-SRC2 luciferase reporter. 370,000 compounds, 0.17% hits. AID 651957, 2012. Nuclear receptor coactivator 2 (Homo sapiens), Q15596;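 active = inhibition above the mean inhibition of all tested compounds plus 3 SD, set per campaign, cut at about 52% in these data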;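 also: 0% = DMSO treated cells and 100% = cells given Gossypol at 36 µM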
* = called active by the depositor; . = not tested or not shown. Sampled rows, rich in hits. Any-hit rate of the full collection: about 1.3%.

SMILES	NR2F2 inh	NCOA1 inh	Gli-Sufu antag	NR5A2 inv ag	SRC3 inh	NCOA2 inhibitor
COC(=O)c1ccc(N2C(c3cc(OC)cc(OC)c3)=Cc3ccc(OC)cc3C2CC(=O)c2ccco2)cc1 (centres undefined)	2	.	.	9	.	13
Cc1ccc(Nc2cc(C)nn2-c2nc(C)cc(=O)[nH]2)cc1	.	-300	92*	67	25	.
O=C(Nc1cccc(S(=O)(=O)NC2=NCCC2)c1)c1ccccc1	23	12	2	13	5	-4
COc1cccc2c1C1COC3C4CC(C(=O)O)C(C(C2)N13)N4C (centres undefined)	-20	21	21	88*	5	22
Clc1ccc2nc(N3CCCCC3)[nH]c2c1	-49	-119	-68	-183	-91	-29
C/C(=N\NC(=O)c1ccccc1OCc1ccc(F)cc1)c1ccccn1	-9	13	47	21	32	1
O=C(N/N=C/c1c(O)ccc2ccccc12)c1cccnc1	-21	57	68*	92*	77*	36
Cc1ccccc1CN1CC2=C(CCN(Cc3ccccc3)C2=O)N2CCN=C12	37	49	.	85*	62*	2
CC(C)OC(=O)c1ccc(NCc2cc(O)ccc2O)cc1	22	-65	16	-18	-13	60*
CN(Cc1ccccc1Cl)C(=O)CN1C(=O)C2(OCCCO2)c2ccccc21	20	.	.	.	.	-36
O=C(Nc1ccncc1)Nc1ccc(Cl)cc1	-13	-16	-15	-7	10	-5
O=C(N/N=C/c1cc2c3c(c1O)CCCN3CCC2)c1ccccc1O	-28	66*	17	63	68*	7
O=C(CSc1nc2ccccc2nc1N1CCCCC1)N1CCN(C(c2ccccc2)c2ccc(Cl)cc2)CC1 (centres undefined)	-13	.	.	.	.	-2
C[C@H]1[C@@H](OC(=O)N2CCCC2)CC[C@@]23CCCN2C(=O)CCC[C@@H]13	0	.	.	.	.	.
Cc1ccccc1N(C)C(=O)Cn1nnc(-c2ccccc2F)n1	6	.	.	.	.	7
COc1ccc2c(c1OC)CN1CCc3cc4c(cc3[C@@H]1[C@@H]2O)OCO4	.	-14	10	-17	-38	.
Cc1c(Cl)cccc1NC(=O)CCN1CCN(CCO)CC1	4	-16	-2	9	-3	-19
Oc1ccc(C2C=C(c3ccc(F)cc3)Nc3ncnn32)cc1 (centres undefined)	0	66*	2	0	11	20
CN(C)CCNCCCNc1c2ccccc2nc2cccc([N+](=O)[O-])c12	-1	1	62*	6	-15	-14
S=C(c1ccc(-c2ccccc2)cc1)N1CCOCC1	34	35	-2	6	35	52*
CC(=O)N1CCN(C(=O)CN2C(=O)CC(C)(C)S(=O)(=O)c3ccccc32)CC1	8	.	.	.	.	-9
Cn1c(/C=C/c2ccc([N+](=O)[O-])o2)nc2ccccc2c1=O	.	-19	82*	13	19	.
COc1ccc(NC(=O)c2cnc(SCC(=O)NCCc3ccccc3)n(C)c2=O)cc1	11	5	10	-6	-1	9
COC(=O)[C@]12C[C@H](CC(=O)N3CCCC3)C(=O)N(Cc3ccco3)C1=C[C@H](C(C)C)O[C@@H]2C1CC1	4	.	.	.	.	13
Cc1ccc2c(c1C)-c1c(ccc(C)c1C)C(=O)C2=O	-49	-2	64*	47	44	37
SMILES	NR2F2 inh	NCOA1 inh	Gli-Sufu antag	NR5A2 inv ag	SRC3 inh	NCOA2 inhibitor
O=S1(=O)c2ccc(N3CCSCC3)cc2Oc2ccccc2CN1Cc1cn(Cc2ccc(Cl)cc2)nn1	16	.	.	.	.	-24
Cc1c(F)cccc1NS(=O)(=O)c1ccc2c(c1)c(=O)n(C)c(=O)n2C	0	5	6	-6	-11	-5
O=C1C(Nc2ccc(O)cc2)=C/C(=N/S(=O)(=O)c2cccs2)c2ccccc21	78*	88*	94*	86*	90*	71*
COC(=O)c1ccc(Cn2ccc3ccc(-c4ccc5ccn(C(=O)c6ccccc6OC)c5c4)cc32)cc1	5	.	.	.	.	-8
COc1ccc(NC(=O)CN(C)C(=O)c2ccccc2OCC(=O)Nc2cccc(C(F)(F)F)c2)cc1	0	-26	18	29	8	-7
CN(CCCOC(=O)CC1C=CCC1)C1CN(Cc2cn(Cc3ccccc3Cl)nn2)S(=O)(=O)C1 (centres undefined)	-10	.	.	.	.	-14
C/C(=N\Nc1nc2ccccc2[nH]1)c1ccccn1	-43	75*	.	84*	79*	-59
CCN(CC)C(=O)CC[C@H]1CC[C@]2(CCCN(c3ccccc3)C2)O1	4	.	.	.	.	25
O=C(Nc1ccc(Cl)c(S(=O)(=O)N2CCOCC2)c1)c1ccc(OCC2CCCO2)cc1 (centres undefined)	.	38	37	66	73*	.
COC(=O)c1ccc2c(=O)n(Cc3ccc(C(=O)NCCCN4CCOCC4)cc3)c(=S)[nH]c2c1	2	5	17	-11	-11	-21
CN(Cc1cnc2nc(N)nc(N)c2n1)c1ccc(C(=O)NC(CCC(=O)O)C(=O)O)cc1C(F)(F)F (centres undefined)	-20	67*	34	45	73*	-16
Cc1ccc(C)c(S(=O)(=O)N2CCN(Cc3ccc(O)c4ncccc34)CC2)c1	13	12	74*	23	5	16
Cc1c(C(=O)N/N=C/c2ccccc2Cl)[nH][nH]c1=O	-47	.	.	.	.	-31
CC(C)(C)c1ccc(C(=O)CCC(=O)OCC(=O)NCCc2ccc(S(N)(=O)=O)cc2)cc1	29	-3	3	26	-2	54*
COC(=O)C(c1ccccc1)C(C(=O)OC)c1ccccc1 (centres undefined)	-16	6	-6	-1	1	-19
COc1cccc(/C=N/NC(=O)c2c(C)nc3ccc(Cl)cn23)c1O	-20	47	84*	90*	78*	15
COC(C(=O)C(O)C(C)O)C1Cc2cc3cc(OC4CC(OC5CC(O)C(O)C(C)O5)C(O)C(C)O4)c(C)c(O)c3c(O)c2C(=O)C1OC1CC(OC2CC(OC3CC(O)C(OC)C(C)O3)C(O)C(C)O2)C(O)C(C)O1 (centres undefined)	-11	75*	-27	98*	86*	32
CCc1ccccc1N(C(=O)CNC(=O)c1ccco1)C(C(=O)NC1CCCC1)c1cccnc1 (centres undefined)	-10	-8	-8	0	4	-2
CC1(C)CC(=O)C=C(Nc2ccccc2NC(=O)c2cc(Cl)ccc2F)C1	-2	.	.	.	.	-4
COC(=O)[C@H](CC(C)C)N(CCc1cn(Cc2ccccc2)nn1)S(=O)(=O)c1ccccc1Br	6	.	.	.	.	7
C=CCn1c(COc2ccc(Cl)cc2)nnc1SCC(=O)c1ccc(-c2ccccc2)cc1	13	.	.	.	.	1
CC(C)CC(=NNC(=O)c1ccncc1)c1cc(Cl)ccc1O	4	53	30	45	71*	-5
